Screening data from PubChem BioAssay.
CHO-K1 Ca ag: nonselective activator or artifact in parental CHO-K1 cells | Fluo-8 calcium fluorescence; scaled to maximal ATP response, vehicle zero | activation, % at 3 µM | 360,000 compounds, 0.48% hits | AID 602248; in the data active = activation above about 15%;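 also: untransfected CHO-K1 host cells lacking M1 receptor as counterscreen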
CHRM1 PAM: potentiates human M1 receptor response to acetylcholine; AID 588819; activation, % at 3 µM; CHO-K1 hM1, Fluo-8 calcium fluorescence, ACh EC20; 0% = ACh EC20, 100% = maximal ACh; 360,000 compounds, 0.088% hits; in the data active = activation above about 19%, passing the limit was not always enough
Target sequence (P11229 whole entry, looked up): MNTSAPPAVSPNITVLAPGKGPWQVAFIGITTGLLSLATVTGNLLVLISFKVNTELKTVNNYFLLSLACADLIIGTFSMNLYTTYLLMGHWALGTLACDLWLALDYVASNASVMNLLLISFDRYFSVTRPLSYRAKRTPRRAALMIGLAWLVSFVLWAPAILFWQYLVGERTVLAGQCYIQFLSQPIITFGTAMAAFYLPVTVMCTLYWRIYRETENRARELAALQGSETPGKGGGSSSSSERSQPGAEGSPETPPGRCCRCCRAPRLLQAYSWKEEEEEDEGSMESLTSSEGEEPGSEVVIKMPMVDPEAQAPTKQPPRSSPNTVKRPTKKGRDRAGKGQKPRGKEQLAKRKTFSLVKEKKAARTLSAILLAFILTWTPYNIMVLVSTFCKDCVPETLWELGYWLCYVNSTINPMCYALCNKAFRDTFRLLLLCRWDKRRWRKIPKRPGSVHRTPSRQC
CHRM1 antagonist: human CHRM1 antagonism | AID 588852 | inhibition, % at 3 µM | P11229 | 360,000 compounds, 1.3% hits | CHO-K1 hM1, Fluo-8 calcium fluorescence, ACh EC80 antagonist;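 active = percent inhibition above its own plate's cutoff, namely the mean of that plate's compound wells plus 3 SD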;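 also: peak over basal fluorescence ratio during 140 s after agonist addition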
CHO-K1 Ca antag: counter-screen for M1 antagonists: effect in parental CHO-K1 cells | ATP-induced calcium, Fluo-8 fluorescence | inhibition, % at 3 µM | 360,000 compounds, 0.6% hits;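 active = inhibition above a per-plate cutoff, the plate's mean sample inhibition plus 3 SD, cut at about 24% in these data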
CHRM1 agonist: activates human CHRM1 receptor; P11229; AID 588814; activation, % at 3 µM; 360,000 compounds, 0.33% hits; CHO-K1 hM1, Fluo-8 calcium fluorescence, agonist mode; 0% DMSO, 100% acetylcholine EC100;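 active = activation above the run's mean compound activation plus 3 SD, cut at about 16% in these data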;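 also: peak over basal fluorescence ratio within a 140 s kinetic read after compound addition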
CHO-K1 Ca PAM: M1 PAM counterscreen hit in parental CHO-K1 cells; ATP EC20, Fluo-8 calcium fluorescence; 0% at ATP EC20, 100% at ATP max; activation, % at 3 µM; 360,000 compounds, 0.02% hits; AID 602247;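 active = activation above the run cutoff, the mean activation of all test compounds plus 3 SD, cut at about 40% in these data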;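 also: peak over basal fluorescence ratio in a 140 s read after ATP addition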
A number is an active result; . = inactive; / = no result given; ! = not confirmed by another sample. Most compounds without a hit are left out; they make up all but 2.3% or so of the library.

SMILES	CHO-K1 Ca ag	CHRM1 PAM	CHRM1 antagonist	CHO-K1 Ca antag	CHRM1 agonist	CHO-K1 Ca PAM
COc1ccc(S(=O)(=O)N(C)C)cc1NS(=O)(=O)c1ccc(F)c(F)c1F	.	.	.	.	.	.
CN(c1cccc(NC(=O)c2ccc(N(C)S(=O)(=O)c3ccccc3)cc2)c1)S(C)(=O)=O	16.3	.	27.8	24.3	.	.
O=C(COC(=O)/C=C/c1ccc(Cl)c(Cl)c1)NC1CCS(=O)(=O)C1 (stereo unspecified)	16	.	.	.	.	.
C=CCN1C(=O)C(CC(=O)Nc2ccccc2)SC1=Nc1ccc(S(N)(=O)=O)cc1 (stereo unspecified)	.	.	.	.	.	.
CCOC(=O)N1CCC(N2CCN(S(=O)(=O)c3ccc(C)cc3)CC2)CC1	.	.	.	.	24	.
COc1ccc(/C=C/C(=O)OCC(=O)NCc2ccco2)c(OC)c1	.	.	.	.	.	.
COc1ccc(CNCC(=O)Nc2cc(OC)cc(OC)c2)cc1	.	.	.	.	.	.
COc1ccccc1/C=C/CN1CCCC(CCC(=O)NCc2ccc(F)c(F)c2)C1 (stereo unspecified)	.	.	.	.	.	.
COc1ccc(N(C)S(=O)(=O)c2cccc(C(=O)Nc3nc4ccccc4[nH]3)c2)cc1	.	.	34.5	.	.	.
CCCCNC(=O)C1(C)CCCCN1Cc1ccc(OCc2ccccc2)cc1 (stereo unspecified)	.	.	.	.	.	.
CCN(CC(=O)Nc1cc(Cl)ccc1C)C(=O)C1COc2ccccc2O1 (stereo unspecified)	.	.	.	.	.	.
CC(=O)N1c2ccc(S(=O)(=O)N3CCC(C(=O)N4CCN(c5cc(Cl)ccc5C)CC4)CC3)cc2CC1C (stereo unspecified)	.	.	48	26	.	.
CCN(CC)CCn1c2c(c(SCC(=O)Nc3ccc(C)c(F)c3)nc1=O)CCCC2	.	.	50	.	.	.
CCCCCCn1c(=O)[nH]c2nc3cc(N)c(C)cc3nc2c1=O	59.8	.	32.3	28.6	60.8	.
O=C1NC[C@H](CCCCN2C[C@H](Cc3ccc(O)cc3)N(CCC3CCCCC3)C(=O)C2=O)N(CCC2CCCCC2)C1=O	.	/	/	.	/	.
COc1cccc2c(=O)n(CC(=O)Nc3ccccc3)ccc12	.	.	.	.	.	.
C[C@@]12C(=O)Nc3ccc(F)cc3C(=O)N1[C@H]1c3ccccc3OC[C@@H]1[C@@H]2c1ccccc1	.	.	89	.	.	.
CC1(C)Cc2c(cnn2-c2ccc(F)cc2)C(NC(=O)CN2CCCCC2=O)C1 (stereo unspecified)	.	.	.	.	.	.
OCCN1CCN(CCCN2c3ccccc3CCc3ccccc32)CC1	.	.	.	.	.	.
Cc1nnc(SCC(=O)NC2CCCC2)n1C(C)C	.	.	.	.	.	.
CCN(CC(=O)Nc1c(F)cccc1F)C(=O)c1cc(-c2cccs2)nn1-c1ccccc1	.	.	36	.	.	.
O=C(c1ccoc1)N1CCC2(CCCN(Cc3ccc(F)c(F)c3)C2)C1 (stereo unspecified)	.	.	54.7	.	.	.
CSc1nc(N)nc2c1ncn2CC(=O)NCCNc1ccc([N+](=O)[O-])cn1	.	.	.	.	.	.
O=C(Nc1ccn(CCCN2CCN(Cc3ccc(F)cc3)CC2)c(=O)n1)OCc1ccccc1	.	.	39	.	.	.
O=C(COc1ccccc1)N1c2ccccc2Sc2ccccc21	.	.	.	.	.	.
SMILES	CHO-K1 Ca ag	CHRM1 PAM	CHRM1 antagonist	CHO-K1 Ca antag	CHRM1 agonist	CHO-K1 Ca PAM
COc1ccccc1-c1csc(C(O)(c2ccccc2)C(F)(F)F)n1 (stereo unspecified)	.	.	.	.	.	.
CC(OC(=O)CNC(=O)c1ccc(Cl)cc1)C(=O)NC1CCCCC1C (stereo unspecified)	.	.	.	25	.	.
COc1cc(C)c(Br)cc1S(=O)(=O)NCCCN1CCOCC1	20	.	.	.	.	.
CC(C)CC1Nc2ncnc(N3CCN(c4ccccn4)CC3)c2N(Cc2ccc(Br)cc2)C1=O (stereo unspecified)	.	.	40.1!	.	.	.
Nc1ncnc2c1ncn2[C@@H]1O[C@H](C(=O)N[C@H]2c3ccccc3C[C@H]2OC=O)[C@@H](O)[C@H]1O	.	.	.	.	.	.
COc1ccc(-c2nn(-c3ccccc3)cc2/C=N/NC(=O)c2ccc(Br)o2)cc1	.	.	43.9	.	.	.
CCN(CC(=O)NC(=O)NCc1ccccc1)Cc1ccccc1	.	.	.	.	.	.
O=C(C[n+]1ccccc1)Nc1ccc(Oc2ccccc2)cc1	.	.	90.9	.	.	.
Cc1ccc2c(c1)[C@H]1[C@H](CO2)[C@H](c2ccccc2)[C@]2(C)C(=O)Nc3ccc(F)cc3C(=O)N12	.	.	65.9	.	.	.
Cc1ccsc1C(=O)NNC(=O)COc1ccccc1Cl	.	.	.	31	.	.
CN1CC(=O)N(CC(=O)Nc2ccc(N3CCOCC3)cc2)C1=O	.	.	.	.	.	.
COc1ccccc1C(=O)Nc1ccnn1C1CCN(Cc2cnn(C)c2C)CC1	.	.	.	.	.	.
COc1ccc(CCNC(=O)C2CC2)cc1	.	.	.	28	.	.
CCC1CCCCN1CCNC(=O)C1CCN(S(=O)(=O)c2cccc3nsnc23)CC1 (stereo unspecified)	.	.	52	.	.	.
CCNC(=O)C1(C)CCN(C(=O)CCc2ccccc2)C1 (stereo unspecified)	.	.	.	.	.	.
Cc1c(OCc2ccccc2)cccc1OCc1ccccc1	.	.	.	.	.	.
CCn1c(=O)n(CCc2ccccc2)c(=O)c2c3c(sc21)CCCC3	.	.	.	.	.	.
COc1ccccc1NC(=O)/C(=C\c1cccnc1)NC(=O)c1ccc(C)cc1	.	.	.	.	.	.
COC(=O)c1ccccc1OCCCN(C)C	.	.	.	26.6	.	.
CN1C(=O)C(C)(C)c2cc(S(=O)(=O)N3CCN(c4ccc(F)cc4)CC3)ccc21	.	.	.	.	.	.
CC(=O)Nc1ccc(C(=O)COC(=O)C2CC2)c(F)c1	.	.	.	28	.	.
O=C(CN(C1CCCCC1)S(=O)(=O)c1ccc(Cl)cc1)N1CCOCC1	.	.	.	27	.	.
CCC1CCCCN1CCCNC(=O)C1CCN(c2nnc(-n3cccc3)s2)CC1 (stereo unspecified)	.	.	95	.	.	.
O=C(Nc1ccccc1C(F)(F)F)C(O)(c1ccccc1)C1CCCCC1 (stereo unspecified)	.	.	.	.	.	.
